Legend:
Assay in all cases: DAPPL (digital affinity profiling via proximity ligation, sequencing); 10 mM Tris-HCl pH 7.5, 50 mM NaCl, 1 mM DTT, 4% glycerol, room temperature, 30 min; GST-TFs on glutathione beads, 16-mer random dsDNA library, 0.1% formaldehyde crosslink after washing; high values mean tight binding
[1] = target: T1, FEV (Homo sapiens, UniProt Q99581 1-238); conditions: protein: recombinant; tags: N-terminal GST; dsDNA, one strand shown
T1 sequence: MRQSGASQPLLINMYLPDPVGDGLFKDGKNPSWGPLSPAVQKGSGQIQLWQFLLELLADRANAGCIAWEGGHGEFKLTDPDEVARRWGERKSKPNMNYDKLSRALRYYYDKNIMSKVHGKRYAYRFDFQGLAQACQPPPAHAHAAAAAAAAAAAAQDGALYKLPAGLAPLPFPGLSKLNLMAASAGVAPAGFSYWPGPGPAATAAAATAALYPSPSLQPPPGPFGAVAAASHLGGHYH
Summary of the method: (§1)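 GST fusions of human transcription factors were expressed in yeast and captured with glutathione beads. Once given DNA barcodes and pooled alongside a tag-only sample, they were incubated for 30 min at room temperature with 200 nmole of a random double-stranded 16-mer DNA library in Tris/NaCl/DTT/glycerol buffer, then washed, crosslinked (0.1% formaldehyde), proximity-ligated, PCR-amplified and sequenced on an Illumina NextSeq500. The binding signal of each hexamer is its read frequency for a factor divided by its frequency for the tag-only sample.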

[2] = target: ETV5 (Homo sapiens, UniProt P41161 1-510); conditions: protein: recombinant; tags: N-terminal GST; dsDNA, one strand shown
Chain of ETV5 (P41161 whole entry): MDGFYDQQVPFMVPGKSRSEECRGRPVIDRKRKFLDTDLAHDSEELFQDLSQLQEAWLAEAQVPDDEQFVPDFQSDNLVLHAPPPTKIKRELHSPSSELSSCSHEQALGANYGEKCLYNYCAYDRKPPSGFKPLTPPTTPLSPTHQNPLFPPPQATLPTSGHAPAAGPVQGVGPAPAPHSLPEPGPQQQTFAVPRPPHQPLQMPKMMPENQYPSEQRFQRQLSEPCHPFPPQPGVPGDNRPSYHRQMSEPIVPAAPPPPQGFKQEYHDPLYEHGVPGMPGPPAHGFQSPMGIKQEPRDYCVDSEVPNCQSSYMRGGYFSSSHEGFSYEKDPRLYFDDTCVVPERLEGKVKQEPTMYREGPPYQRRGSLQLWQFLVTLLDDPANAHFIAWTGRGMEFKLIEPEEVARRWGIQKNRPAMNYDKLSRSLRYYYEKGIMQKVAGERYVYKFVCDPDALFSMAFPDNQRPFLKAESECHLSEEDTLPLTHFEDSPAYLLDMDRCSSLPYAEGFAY
Summary of the method: as §1

[3] = target: HSF1 (Homo sapiens, UniProt Q00613 1-529); conditions: protein: recombinant; tags: N-terminal GST; chain copies: 3; dsDNA, one strand shown
Chain of HSF1 (Q00613 whole entry): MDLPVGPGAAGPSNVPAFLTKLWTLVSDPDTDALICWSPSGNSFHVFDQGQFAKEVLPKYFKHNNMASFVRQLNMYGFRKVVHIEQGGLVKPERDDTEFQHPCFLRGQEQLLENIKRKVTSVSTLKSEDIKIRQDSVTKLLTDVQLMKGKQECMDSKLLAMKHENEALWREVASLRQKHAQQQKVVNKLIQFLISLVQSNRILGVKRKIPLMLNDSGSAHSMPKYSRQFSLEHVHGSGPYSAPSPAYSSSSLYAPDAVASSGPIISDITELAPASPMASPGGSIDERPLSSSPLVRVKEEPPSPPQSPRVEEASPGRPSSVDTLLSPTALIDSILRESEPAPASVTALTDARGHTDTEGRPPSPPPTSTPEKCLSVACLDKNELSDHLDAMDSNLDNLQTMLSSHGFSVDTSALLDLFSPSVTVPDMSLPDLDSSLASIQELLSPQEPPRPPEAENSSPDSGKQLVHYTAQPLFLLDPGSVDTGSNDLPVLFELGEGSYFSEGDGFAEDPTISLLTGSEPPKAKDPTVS
Summary of the method: as §1

[4] = target: T2, SPIC (Homo sapiens, UniProt Q8N5J4 1-248); conditions: protein: recombinant; tags: N-terminal GST; dsDNA, one strand shown
T2 sequence: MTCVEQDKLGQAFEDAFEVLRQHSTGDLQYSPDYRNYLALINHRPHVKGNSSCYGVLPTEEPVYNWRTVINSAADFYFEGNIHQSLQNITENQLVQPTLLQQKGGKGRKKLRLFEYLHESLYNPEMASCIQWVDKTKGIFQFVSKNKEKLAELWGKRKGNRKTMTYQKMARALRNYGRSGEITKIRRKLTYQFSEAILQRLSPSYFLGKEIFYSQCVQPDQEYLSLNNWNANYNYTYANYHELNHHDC
Summary of the method: as §1

[5] = target: ELF4 (Homo sapiens, UniProt Q99607 1-663); conditions: protein: recombinant; tags: N-terminal GST; dsDNA, one strand shown
Chain of ELF4 (Q99607 whole entry): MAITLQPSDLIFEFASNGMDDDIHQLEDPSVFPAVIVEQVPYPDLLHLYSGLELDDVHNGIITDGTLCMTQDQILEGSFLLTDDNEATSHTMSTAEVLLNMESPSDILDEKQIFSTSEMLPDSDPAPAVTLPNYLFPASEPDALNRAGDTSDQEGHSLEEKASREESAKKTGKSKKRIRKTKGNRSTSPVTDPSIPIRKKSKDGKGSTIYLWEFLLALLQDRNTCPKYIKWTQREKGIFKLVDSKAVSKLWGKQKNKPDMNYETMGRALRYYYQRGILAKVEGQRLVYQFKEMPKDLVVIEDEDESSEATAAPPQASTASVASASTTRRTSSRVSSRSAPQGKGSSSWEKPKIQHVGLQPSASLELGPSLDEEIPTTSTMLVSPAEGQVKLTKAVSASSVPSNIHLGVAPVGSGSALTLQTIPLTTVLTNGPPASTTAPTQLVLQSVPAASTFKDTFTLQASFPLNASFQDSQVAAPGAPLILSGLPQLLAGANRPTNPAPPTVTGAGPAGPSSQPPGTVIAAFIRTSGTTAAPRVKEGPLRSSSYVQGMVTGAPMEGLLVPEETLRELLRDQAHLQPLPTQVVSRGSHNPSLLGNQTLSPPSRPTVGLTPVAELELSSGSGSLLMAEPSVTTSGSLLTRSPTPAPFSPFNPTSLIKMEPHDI
Summary of the method: as §1

[6] = target: T3, ETV2 (Homo sapiens, UniProt O00321 1-342); conditions: protein: recombinant; tags: N-terminal GST; dsDNA, one strand shown
T3 sequence: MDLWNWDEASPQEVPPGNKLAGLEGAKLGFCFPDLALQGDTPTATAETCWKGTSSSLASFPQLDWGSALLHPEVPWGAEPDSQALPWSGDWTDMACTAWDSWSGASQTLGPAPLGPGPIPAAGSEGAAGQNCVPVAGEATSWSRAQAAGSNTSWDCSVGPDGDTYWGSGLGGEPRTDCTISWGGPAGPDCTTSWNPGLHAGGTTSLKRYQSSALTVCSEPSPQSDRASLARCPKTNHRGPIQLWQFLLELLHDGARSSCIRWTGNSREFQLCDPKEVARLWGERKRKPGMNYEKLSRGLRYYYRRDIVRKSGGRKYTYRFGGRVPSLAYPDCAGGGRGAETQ
Summary of the method: as §1

[7] = target: CRX (Homo sapiens, UniProt O43186 1-299); conditions: protein: recombinant; tags: N-terminal GST; dsDNA, one strand shown
Chain of CRX (O43186 whole entry): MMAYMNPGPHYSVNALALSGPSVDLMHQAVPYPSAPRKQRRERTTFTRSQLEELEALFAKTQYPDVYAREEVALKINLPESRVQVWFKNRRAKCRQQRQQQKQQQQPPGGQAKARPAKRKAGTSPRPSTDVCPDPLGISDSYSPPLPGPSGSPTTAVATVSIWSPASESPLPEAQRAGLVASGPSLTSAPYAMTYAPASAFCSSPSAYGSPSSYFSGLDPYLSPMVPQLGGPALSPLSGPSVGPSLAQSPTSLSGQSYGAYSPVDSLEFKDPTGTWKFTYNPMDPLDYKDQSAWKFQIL
Summary of the method: as §1

[8] = target: ETV1 (Homo sapiens, UniProt P50549 1-477); conditions: protein: recombinant; tags: N-terminal GST; dsDNA, one strand shown
Chain of ETV1 (P50549 whole entry): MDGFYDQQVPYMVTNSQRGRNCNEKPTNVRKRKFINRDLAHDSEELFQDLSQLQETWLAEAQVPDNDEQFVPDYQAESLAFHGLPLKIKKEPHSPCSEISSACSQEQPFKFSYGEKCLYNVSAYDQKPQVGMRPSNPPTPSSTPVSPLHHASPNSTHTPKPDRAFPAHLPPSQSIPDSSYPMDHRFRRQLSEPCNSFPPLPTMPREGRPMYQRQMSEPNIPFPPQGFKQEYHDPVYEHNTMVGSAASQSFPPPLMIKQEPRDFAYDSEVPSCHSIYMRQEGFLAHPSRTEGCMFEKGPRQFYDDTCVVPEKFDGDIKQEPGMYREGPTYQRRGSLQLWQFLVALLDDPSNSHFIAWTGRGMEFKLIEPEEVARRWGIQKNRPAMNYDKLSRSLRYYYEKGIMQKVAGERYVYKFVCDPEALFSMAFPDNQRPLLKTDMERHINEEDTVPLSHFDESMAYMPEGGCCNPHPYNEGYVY
Summary of the method: as §1

[9] = target: T4, ERF (Homo sapiens, UniProt P50548 1-548); conditions: protein: recombinant; tags: N-terminal GST; dsDNA, one strand shown
T4 sequence: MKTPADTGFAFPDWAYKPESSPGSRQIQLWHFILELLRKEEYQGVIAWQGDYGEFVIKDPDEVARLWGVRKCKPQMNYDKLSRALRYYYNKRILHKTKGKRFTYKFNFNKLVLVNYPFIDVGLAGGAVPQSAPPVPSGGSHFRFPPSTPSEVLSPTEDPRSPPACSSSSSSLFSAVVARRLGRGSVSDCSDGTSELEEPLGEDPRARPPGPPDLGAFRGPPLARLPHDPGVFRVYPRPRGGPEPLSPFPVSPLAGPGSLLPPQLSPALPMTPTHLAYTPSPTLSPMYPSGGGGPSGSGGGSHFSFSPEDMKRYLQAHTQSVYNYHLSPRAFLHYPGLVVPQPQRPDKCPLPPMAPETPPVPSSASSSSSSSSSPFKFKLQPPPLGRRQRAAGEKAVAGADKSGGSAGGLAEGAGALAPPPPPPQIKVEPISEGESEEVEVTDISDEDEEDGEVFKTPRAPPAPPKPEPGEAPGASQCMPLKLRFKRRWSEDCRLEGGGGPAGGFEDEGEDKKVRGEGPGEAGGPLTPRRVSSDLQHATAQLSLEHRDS
Summary of the method: as §1

[10] = target: T5, ETV3L (Homo sapiens, UniProt Q6ZN32 1-361); conditions: protein: recombinant; tags: N-terminal GST; dsDNA, one strand shown
T5 sequence: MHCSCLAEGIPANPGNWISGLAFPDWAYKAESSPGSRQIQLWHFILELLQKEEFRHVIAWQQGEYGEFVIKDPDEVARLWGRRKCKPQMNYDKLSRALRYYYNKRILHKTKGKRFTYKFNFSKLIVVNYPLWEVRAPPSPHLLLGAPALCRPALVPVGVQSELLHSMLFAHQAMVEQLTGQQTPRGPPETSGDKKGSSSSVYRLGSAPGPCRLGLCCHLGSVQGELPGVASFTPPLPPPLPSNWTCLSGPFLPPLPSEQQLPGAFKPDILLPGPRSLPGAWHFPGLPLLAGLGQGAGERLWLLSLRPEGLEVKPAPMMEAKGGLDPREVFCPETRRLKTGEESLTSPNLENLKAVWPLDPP
Summary of the method: as §1

[11] = target: T6, ETS2 (Homo sapiens, UniProt P15036 1-469); conditions: protein: recombinant; tags: N-terminal GST; dsDNA, one strand shown
T6 sequence: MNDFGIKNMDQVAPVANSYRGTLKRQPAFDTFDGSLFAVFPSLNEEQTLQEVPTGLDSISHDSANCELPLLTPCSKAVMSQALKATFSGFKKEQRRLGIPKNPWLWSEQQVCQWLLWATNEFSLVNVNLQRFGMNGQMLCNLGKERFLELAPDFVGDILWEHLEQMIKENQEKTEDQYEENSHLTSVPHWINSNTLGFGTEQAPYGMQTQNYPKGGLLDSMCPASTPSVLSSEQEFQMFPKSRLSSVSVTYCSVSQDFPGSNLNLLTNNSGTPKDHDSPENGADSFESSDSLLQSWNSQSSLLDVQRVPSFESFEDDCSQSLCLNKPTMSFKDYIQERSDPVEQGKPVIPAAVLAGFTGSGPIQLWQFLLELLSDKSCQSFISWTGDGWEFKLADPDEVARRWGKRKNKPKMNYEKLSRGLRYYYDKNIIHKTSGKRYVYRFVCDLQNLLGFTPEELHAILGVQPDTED
Summary of the method: as §1

[12] = target: T7, SPDEF (Homo sapiens, UniProt O95238 1-335); conditions: protein: recombinant; tags: N-terminal GST; dsDNA, one strand shown
T7 sequence: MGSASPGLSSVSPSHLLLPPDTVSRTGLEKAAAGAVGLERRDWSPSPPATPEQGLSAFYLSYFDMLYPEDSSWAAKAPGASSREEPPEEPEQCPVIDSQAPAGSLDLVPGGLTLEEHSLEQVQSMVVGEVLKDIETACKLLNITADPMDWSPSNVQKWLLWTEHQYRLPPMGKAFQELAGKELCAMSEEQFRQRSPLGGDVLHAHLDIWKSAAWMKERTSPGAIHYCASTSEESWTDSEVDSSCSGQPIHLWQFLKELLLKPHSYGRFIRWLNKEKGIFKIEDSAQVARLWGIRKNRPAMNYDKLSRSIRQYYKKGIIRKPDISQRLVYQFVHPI
Summary of the method: as §1

[13] = target: T8, ELF5 (Homo sapiens, UniProt Q9UKW6-2 1-255); conditions: protein: recombinant; tags: N-terminal GST; dsDNA, one strand shown
T8 sequence: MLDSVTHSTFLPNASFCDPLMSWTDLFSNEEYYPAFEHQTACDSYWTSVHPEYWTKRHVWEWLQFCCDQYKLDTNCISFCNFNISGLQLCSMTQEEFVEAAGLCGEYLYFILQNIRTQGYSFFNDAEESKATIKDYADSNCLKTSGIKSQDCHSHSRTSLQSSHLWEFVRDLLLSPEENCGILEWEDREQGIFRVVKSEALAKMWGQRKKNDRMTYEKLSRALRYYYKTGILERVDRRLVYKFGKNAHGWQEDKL
Summary of the method: as §1

[14] = target: T9, ETV3 (Homo sapiens, UniProt P41162-2 1-143); conditions: protein: recombinant; tags: N-terminal GST; dsDNA, one strand shown
T9 sequence: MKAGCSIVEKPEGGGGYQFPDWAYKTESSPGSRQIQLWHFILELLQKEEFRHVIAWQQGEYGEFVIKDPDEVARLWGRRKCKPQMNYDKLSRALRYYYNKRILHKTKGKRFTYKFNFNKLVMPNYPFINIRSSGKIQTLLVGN
Summary of the method: as §1

[15] = target: ETV6 (Homo sapiens, UniProt P41212 1-452); conditions: protein: recombinant; tags: N-terminal GST; dsDNA, one strand shown
Chain of ETV6 (P41212 whole entry): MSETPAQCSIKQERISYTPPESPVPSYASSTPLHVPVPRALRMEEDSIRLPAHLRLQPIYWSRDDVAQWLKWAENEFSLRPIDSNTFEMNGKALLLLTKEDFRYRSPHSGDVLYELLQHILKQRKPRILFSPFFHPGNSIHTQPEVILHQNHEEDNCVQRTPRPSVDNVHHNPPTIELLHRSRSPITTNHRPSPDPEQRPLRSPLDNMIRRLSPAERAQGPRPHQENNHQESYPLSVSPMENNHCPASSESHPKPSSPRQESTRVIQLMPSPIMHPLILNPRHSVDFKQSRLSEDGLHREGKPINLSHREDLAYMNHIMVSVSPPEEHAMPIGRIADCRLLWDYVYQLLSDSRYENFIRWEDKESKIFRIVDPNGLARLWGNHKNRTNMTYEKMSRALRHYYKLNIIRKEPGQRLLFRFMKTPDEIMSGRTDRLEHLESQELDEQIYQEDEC
Summary of the method: as §1

Q: What does the source list for ATCGTC?
A: binding signal [1]: 1.02 fold enrichment (6-mer frequency, TF over GST control); binding signal [2]: 1.06 fold enrichment (6-mer frequency, TF over GST control); binding signal [3]: 1.06 fold enrichment (6-mer frequency, TF over GST control); binding signal [4]: 1.06 fold enrichment (6-mer frequency, TF over GST control); binding signal [5]: 1.07 fold enrichment (6-mer frequency, TF over GST control); binding signal [6]: 1.02 fold enrichment (6-mer frequency, TF over GST control); binding signal [7]: 1.09 fold enrichment (6-mer frequency, TF over GST control); binding signal [8]: 1.14 fold enrichment (6-mer frequency, TF over GST control); binding signal [9]: 1.13 fold enrichment (6-mer frequency, TF over GST control); binding signal [10]: 1.09 fold enrichment (6-mer frequency, TF over GST control); binding signal [11]: 1.05 fold enrichment (6-mer frequency, TF over GST control); binding signal [12]: 1.05 fold enrichment (6-mer frequency, TF over GST control); binding signal [13]: 1.07 fold enrichment (6-mer frequency, TF over GST control); binding signal [14]: 1.06 fold enrichment (6-mer frequency, TF over GST control); binding signal [15]: 1.06 fold enrichment (6-mer frequency, TF over GST control)

From article PMC7862700, “An all-to-all approach to the identification of sequence-specific readers for epigenetic DNA modifications on cytosine”
